Out of some 420,000 compounds screened, about 50,000 (12%) were called active. Entries that show only a call come without a potency. Roughly 26% stayed inconclusive and do not appear here. This excerpt belongs to a sample that is enriched for actives. A number with no mark means an inactive call. Calls follow the shape of the dose curve; as a rule, active = well fitted inhibition curve with a large enough effect; inconclusive = small, poorly fitted or top-dose-only effect; inactive = flat fitted curve, though single readings scatter.
Assay: qHTS for Inhibitors of human tyrosyl-DNA phosphodiesterase 1 (TDP1): qHTS in cells in presence of CPT; also: nearly all actives have a fitted effect of over 55% in size
Conditions: chicken DT40 Tdp1-/-;hTDP1 cells + 20 nM CPT, ATP luminescence, 48 h; series mostly up to 46.2 µM
In short: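 Chicken DT40 Tdp1-/- cells stably complemented with human TDP1 were seeded at 400 cells/well in medium containing 20 nM camptothecin, exposed to pin-transferred compounds, and grown at 37 °C for at least 48 hr. Viability was read as ATP luminescence.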
For `COc1ccc(OC)c(S(=O)(=O)n2c([N+](=O)[O-])cnc2C)c1`, the Potency was “inactive”. In the case of `COc1cc2c(cc1NC(=O)COC(=O)/C=C/c1ccccc1)oc1ccccc12`, the Potency is reported as 20.6 µM (active). For `Cc1cccn2c(=O)c3cc(C(=O)NC4CCCCC4)sc3nc12`, the Potency was “inactive”. In the case of `Cc1cc(NC(=O)CSCC(=O)NC(C)c2ccccc2)no1` (centres undefined), the Potency is reported as “inactive”. With `Cc1ccc(C(=O)OCC(=O)N2CCCCCC2)cc1S(=O)(=O)N1CCOCC1` the Potency was “inactive”. In the case of `O=C(O)c1ccccc1Cc1ccc(F)c2ccccc12`, the Potency is reported as “inactive”. In the case of `COc1ccccc1N1CCN(C(CNC(=O)C(=O)NCc2ccc(C)cc2)c2cccnc2)CC1` (centres undefined), the Potency is reported as 4.61 µM (active). With `O=S(=O)(c1ccc(Br)cc1)n1ccc2ccccc21` the Potency was 13 µM (active). In the case of `CC(=O)c1c(C)[nH]c(C(=O)OCC(=O)Nc2cc(S(=O)(=O)N3CCCCC3)ccc2C)c1C`, the Potency is reported as “inactive”. In the case of `CC(=O)NC1CCN(CC(=O)Nc2nccs2)CC1`, the Potency is reported as “inactive”. In the case of `Cc1ccc(C(CNC(=O)Nc2ccccc2)N2CCN(C)CC2)cc1` (centres undefined), the Potency is reported as “inactive”. In the case of `COc1ccc(CC(=O)NC(C)CCc2ccccc2)cc1` (centres undefined), the Potency is reported as “inactive”. In the case of `CCOC(=O)CSc1ncc(-c2cccc(Cl)c2)cn1`, the Potency is reported as “inactive”. Compound `COc1cc(=O)n2c(c1C(=O)NC(C)c1ccco1)CCN(Cc1cc(C)cc(C)c1)CC2` (centres undefined) has an activity change, negative = growth inhibition of -2.45% [at 9.04 µM]. In the case of `N#C/C(=C/c1ccc(Cl)cc1)NC(=O)c1ccccc1`, the Potency is reported as “inactive”. In the case of `Cc1ccnc(NS(=O)(=O)c2ccc(NC(=O)c3ccc(S(=O)(=O)N4CCOCC4)cc3)cc2)n1`, the Potency is reported as “inactive”. For `O=C(CC1C(=O)NCCN1Cc1ccc(-c2ccccc2)cc1)NCC1CCOCC1` (centres undefined), the Potency was “inactive”. For `O=C(Nc1ccc(S(=O)(=O)N2CCCCC2)cc1)C1CC(=O)N(c2ccc(F)cc2)C1` (centres undefined), the Potency was “inactive”. With `Cc1ccc(-n2c(SCC(=O)N/N=C/C=C/c3ccccc3[N+](=O)[O-])nc3ccccc3c2=O)cc1` the Potency was “inactive”. In the case of `COc1ccccc1N1CCN(CCN2C(=O)c3ccccc3C(C)(C)C2=O)CC1`, the Potency is reported as 14.6 µM (active). With `CCOC(=O)/C=c1\s/c(=C\c2ccc(C#N)cc2)c(=O)n1CC(=O)Nc1cccc(C)c1C` the Potency was 1.3 µM (active). For `CC(=O)NCC(=O)N(C)C(C(=O)Nc1ccc2c(c1)OCCO2)c1ccccc1` (centres undefined), the Potency was “inactive”. In the case of `COc1ccc(S(=O)(=O)N(C)CC(=O)NCCCN2CCOCC2)cc1Cl`, the Potency is reported as “inactive”. With `Cc1cc(NC(=O)CN2C(=O)NC(C)(CCc3ccccc3)C2=O)no1` (centres undefined) the Potency was “inactive”. For `CCOc1c(OC)cc(C2C(C#N)=C(N)Oc3n[nH]c(-c4ccncc4)c32)cc1OC` (centres undefined), the Potency was “inactive”. With `Cc1cccc(N(C)C(=O)c2cc3c(=O)[nH]c4ccc(C)cc4c3s2)c1` the Potency was 2.06 µM (active). For `CN(C)CCNC(=O)Nc1cccc(Cl)c1Cl`, the Potency was “inactive”. For `CC(=O)Nc1ccc(NC(=O)C(C)OC(=O)C2CC(=O)N(CCc3ccccc3)C2)cc1` (centres undefined), the Potency was “inactive”. For `O=[N+]([O-])c1ccccc1SNc1ccccn1`, the Potency was 20.6 µM (active). With `CN1CCN(c2ccc(NC(=O)c3cc(Cl)c4c(c3)OCCO4)cc2)CC1` the Potency was “inactive”. In the case of `Cn1cccc1/C=C1\SC(=O)N(CC(=O)Nc2ccc(F)cc2)C1=O`, the Potency is reported as “inactive”. In the case of `COc1ccc(NC(=O)CC2SC(N3CCCCC3)=NC2=O)cc1OC` (centres undefined), the Potency is reported as “inactive”. In the case of `O=C(CSc1nc2[nH]ncc2c(=O)[nH]1)Nc1ccc(F)cc1`, the Potency is reported as “inactive”. For `COCC(C)NC(=O)CSc1nc2nn(-c3ccccc3)c(=O)c-2c2n1CCCCC2` (centres undefined), the Potency was “inactive”. In the case of `OCCn1c(-c2ccccc2)csc1=Nc1ccccc1`, the Potency is reported as 25.9 µM (active). For `O=Cc1cn(Cc2ccccc2)nc1-c1cccnc1`, the Potency was “inactive”. With `CN(CC(=O)Nc1ccc(C(N)=O)cc1)S(=O)(=O)c1ccc2c(c1)OCCO2` the Potency was “inactive”. For `Cc1ccc(CNC(=O)C(=O)c2cn(CC(=O)N3CCOCC3)c3ccccc23)cc1`, the Potency was “inactive”. In the case of `Cc1ccc(Cc2nnc(SCC(=O)Nc3ccccc3C)[nH]c2=O)cc1`, the Potency is reported as “inactive”. With `CSc1ccccc1C(=O)NCc1ccccc1` the Potency was “inactive”. With `CCCCn1c(SCC(=O)N2CCOCC2)nc2c1c(=O)n(C)c(=O)n2C` the Potency was “inactive”. In the case of `Cc1cccc(C(=O)NC(=S)N(C)C2CCCCC2)c1`, the Potency is reported as 29.1 µM (active). With `CCS(=O)(=O)N1CCN(C(=O)c2cccs2)CC1` the Potency was “inactive”. For `COc1cccc2cc(C(N)=O)/c(=N\NC(=O)c3ccccc3)oc12`, the Potency was “inactive”. In the case of `CCS(=O)(=O)Nc1cc(C(=O)N2C[C@@H](C)O[C@@H](C)C2)c2c(c1)nc(-c1ccccc1)n2C`, the Potency is reported as “inactive”. With `COc1cccc(/C=N/Nc2ccc(Cl)nn2)c1` the Potency was “inactive”. With `CCOC(=O)C1CCCN(C(=O)c2ccc(C)c(F)c2)CC1` (centres undefined) the Potency was “inactive”. In the case of `CNC(=O)/C(C#N)=C/c1c(F)cccc1Cl`, the Potency is reported as 11.6 µM (active). With `FC(F)(F)c1nc(-c2ccccc2)ncc1-c1nnnn1-c1ccccc1` the Potency was 20.6 µM (active). In the case of `O=C(COc1ccc(Cl)cc1)NCCC1=CCCCC1`, the Potency is reported as “inactive”. With `CC(C)(C)C1CCc2c(sc3nc(SCC(N)=O)nc(N)c23)C1` (centres undefined) the Potency was 16.4 µM (active). With `COc1ccccc1C(=O)OCc1cc(=O)n2nc(-c3cccs3)sc2n1` the Potency was “inactive”. With `OCCc1ccc(NCCc2ccco2)cc1` the Potency was “inactive”. In the case of `CC1C(=O)Nc2ccccc2N1C(=O)c1ccc(F)cc1F` (centres undefined), the Potency is reported as “inactive”. For `CCCCCn1c(CCCNC(=O)c2ccccc2OC)nc2ccccc21`, the Potency was 20.6 µM (active). In the case of `CC(C)C[C@H](NC(=O)Nc1cccc(C(F)(F)F)c1)C(=O)O`, the Potency is reported as “inactive”. With `CCOC(=O)c1c(C)[nH]c(C(=O)OCC(=O)c2ccc(OC)cc2OC)c1C` the Potency was “inactive”. With `COc1ccc(NC(=O)CCNC(=O)Cn2ccc3ccccc3c2=O)c(OC)c1` the Potency was “inactive”. With `O=C(NCc1ccccc1)C1CCCN(c2nc3ccsc3c(=O)s2)C1` (centres undefined) the Potency was “inactive”. With `C[C@@H]1CN([C@H](C)CO)C(=O)c2cc(NC(=O)NC3CCCCC3)ccc2O[C@H]1CN(C)S(C)(=O)=O` the Potency was “inactive”. For `CC(=O)NC(CC(=O)Nc1cccc(S(=O)(=O)N2CCCC2)c1)c1ccccc1` (centres undefined), the Potency was “inactive”. For `O=c1[nH]n(-c2ccc([N+](=O)[O-])cc2)c(=O)c2ccccc12`, the Potency was “inactive”. With `C#CCNc1ccc(C(=O)OCC)cc1` the Potency was “inactive”. With `Cc1cc2ccccc2n1CCNC(=O)c1ccc(F)cc1` the Potency was 14.6 µM (active). In the case of `COc1ccc(-c2cc(C(=O)NC(Cc3c[nH]c4ccccc34)C(=O)O)c(C)o2)cc1OC` (centres undefined), the Potency is reported as 29.1 µM (active). With `Cc1ccccc1S(=O)(=O)NC(=O)C1(C)CCN1C(=O)C1(c2ccc(Cl)cc2)CC1` (centres undefined) the Potency was “inactive”. For `CCOc1ccc(C(CC(=O)O)NC(=O)Cc2ccccc2)cc1OC` (centres undefined), the Potency was “inactive”. In the case of `CCc1ccc(C(=O)OCC(=O)NCC(F)(F)F)cc1`, the Potency is reported as “inactive”. In the case of `CCOc1ccc(-c2n[nH]c3c2C(c2ccccc2OC)N(c2ccc(Br)cc2)C3=O)cc1` (centres undefined), the Potency is reported as 16.4 µM (active). For `CC(NC(=S)Nc1ccccc1)C(c1cccs1)N1CCOCC1` (centres undefined), the Potency was “inactive”. With `O=c1[nH]c(=O)n(Cc2ccco2)c2c1C(C(F)(F)F)(C(F)(F)F)N=C(c1ccco1)N2` the Potency was “inactive”. For `Cc1cccc(C)c1Nc1c(-c2ccccc2O)nc2ncccn12`, the Potency was 20.6 µM (active). For `O=C(NCc1ccccc1)[C@@H]1CSC2c3ccccc3C(=O)N21` (some centres undefined), the Potency was “inactive”. In the case of `CCOc1ccc(CCNC(=O)COC(=O)CCS(=O)(=O)c2ccc(C)cc2)cc1OCC`, the Potency is reported as “inactive”. For `COc1ccccc1OCc1nc2ccccc2s1`, the Potency was “inactive”. With `COc1ccc(CCNC(=O)COC(=O)Cc2cccc(F)c2)cc1` the Potency was “inactive”. With `Cc1cccc(NC(=S)N2CCC(O)CC2)c1C` the Potency was “inactive”. With `COc1ccc(CCC(=O)Nc2ccc(Cl)c(S(=O)(=O)N3CCOCC3)c2)cc1OC` the Potency was 23.1 µM (active). With `CCOc1ccc(S(=O)(=O)Nc2nc3cc(OC)ccc3s2)cc1` the Potency was “inactive”. In the case of `CC(CC(=O)N1CCN(S(=O)(=O)c2ccccc2)CC1)n1cncn1` (centres undefined), the Potency is reported as “inactive”. With `COc1ccc(NC(=O)CCNC(=O)Cn2cnc3sc4c(c3c2=O)CCCC4)cc1OC` the Potency was “inactive”. In the case of `C#CCN(C[C@H]1[C@H](OC(=O)NC2CCCC2)[C@H](OC(=O)NC2CCCC2)C[C@H]2C(=O)N(c3ccccc3)C(=O)[C@@H]12)S(=O)(=O)c1ccc(C)cc1`, the Potency is reported as “inactive”. For `O=C(Nc1ccc(-c2cscn2)cc1)C1CCCN(Cc2ccc(CO)o2)C1` (centres undefined), the Potency was “inactive”. With `O=C(O)c1cc(S(=O)(=O)NC2CCCc3ccccc32)ccc1O` (centres undefined) the Potency was “inactive”. With `NC(=O)COc1ccccc1C(=O)NC12CC3CC(CC(C3)C1)C2` the Potency was “inactive”. In the case of `CC(=O)c1ccc(Nc2nc(C(N)c3ccccc3Cl)cs2)cc1` (centres undefined), the Potency is reported as 14.6 µM (active). With `O=C(NCCO)c1cccc(-c2cccc3nccn23)c1` the Potency was “inactive”. With `COc1ccc(-c2nc(CS(=O)CC(=O)NCc3ccccc3)c(C)o2)cc1OC` (centres undefined) the Potency was “inactive”. With `CNc1cc(-c2c(OC)cccc2OC)ncn1` the Potency was “inactive”. In the case of `Cc1ccnc2nc(C(=O)Nc3nnc(-c4ccccc4)o3)nn12`, the Potency is reported as “inactive”. For `CCOC(=O)c1cccc(NC(=O)CCc2nnc3ccc(N4CCOCC4)nn23)c1`, the Potency was “inactive”. For `COc1ccc(CCNC(=O)c2ccccc2-c2ccccc2C(=O)O)cc1OC`, the Potency was “inactive”. For `O=C(CCC(=O)c1cccs1)Nc1nc2ccccc2s1`, the Potency was “inactive”. In the case of `C[C@@H](C(=O)N1CCNCC1)n1cc(CCC(=O)O)nn1`, the Potency is reported as “inactive”. With `O=C(COc1ccc(/C=N/NS(=O)(=O)c2ccccc2)cc1)NCCc1ccccc1` the Potency was “inactive”. With `Cn1c(=O)c(=O)n(C)c2cc(NC(=O)c3ccccc3Br)ccc21` the Potency was “inactive”. With `CCn1c(C(C)NC(=O)c2ccc(C)cc2)n[nH]c1=S` (centres undefined) the Potency was “inactive”. For `COc1ccc(-n2c(SC)nc(O)cc2=O)cc1`, the Potency was “inactive”. With `COc1ccc(C(CNCC(=O)Nc2ccccc2F)N(C)C)cc1` (centres undefined) the Potency was “inactive”.

Reference: PubChem BioAssay AID686979 (National Center for Advancing Translational Sciences (NCATS), 2013)
Potency is read from the fitted curve at half-maximal effect.
